Test results as given in PubChem BioAssay.
Values without a mark were called inactive. How the calls were made is not given here.

Target: Pantothenate synthetase (Mycobacterium tuberculosis (strain ATCC 25618 / H37Rv)) (UniProt P9WIL5)
Experiment: Coupled enzyme confirmation of inhibitors against recombinant Mtb PanC (AID 375);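 further: 0% = full reaction with vehicle and 100% = no enzyme background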
Conditions: coupled enzyme assay; at 10 µM, hits give high values

Pantothenate synthetase (Mycobacterium tuberculosis (strain ATCC 25618 / H37Rv)), sequence (P9WIL5 whole entry, looked up): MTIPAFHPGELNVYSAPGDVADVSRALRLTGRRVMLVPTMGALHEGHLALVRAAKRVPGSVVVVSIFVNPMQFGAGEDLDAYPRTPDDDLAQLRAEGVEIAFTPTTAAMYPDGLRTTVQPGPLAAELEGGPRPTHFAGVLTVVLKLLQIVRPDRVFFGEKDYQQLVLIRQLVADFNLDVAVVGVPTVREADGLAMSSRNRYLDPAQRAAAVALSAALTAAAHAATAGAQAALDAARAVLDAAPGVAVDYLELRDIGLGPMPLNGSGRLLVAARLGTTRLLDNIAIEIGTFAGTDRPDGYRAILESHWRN

SMILES | inhibition [%]
COc1cc2c(cc1NC(=O)COC(=O)Cn1cnc3ccccc31)oc1ccccc12 | 0
Cc1csc(SCc2nc3sc4c(c3c(=O)[nH]2)CCC4)n1 | 0
Cc1nn(C(=O)c2ccc3c(c2)OCO3)c(N)c1-c1ccccc1 | 0
OC(COc1ccccc1)CN1C2=NCCCN2c2ccccc21 (stereo not drawn) | 1
COc1ccc(Cl)cc1Nc1nc(C)cc(=O)[nH]1 | 3
C=CCNS(=O)(=O)c1ccc2nsnc2c1 | 0
CN(C)c1oc(-c2ccccc2Cl)nc1C#N | 4
Cc1nc2ncnn2c(N2CCC(C(=O)NC3CCCC3)CC2)c1Cc1ccccc1 | 1
CC(=O)Oc1ccc(C(c2ccc(OC(C)=O)cc2)c2ccccn2)cc1 | 0
CC(c1ccco1)N(C(=O)COc1ccc(Cl)cc1Cl)c1ccccn1 (stereo not drawn) | 4
CC(=O)c1cc2c(cc1NC(=O)CN1CCN(C(=O)c3ccco3)CC1)OCO2 | 4
O=C1NC2(Nc3ccccc31)C(=O)Nc1ccccc12 (stereo not drawn) | 0
COc1ccc(-c2nnc(SCC(=O)Nc3cc(C)on3)n2C)cc1OC | 5
CCc1nnc(NC(=O)CSc2nnc(-c3ccoc3C)n2CC(C)C)s1 | 0
O=C(NCCc1c[nH]c2ccccc12)c1cnc2n(c1=O)CCS2 | 1
CCn1c(=S)ccc2ccc(OC)cc21 | 0
CCNc1ccc(S(=O)(=O)C(F)(F)F)cc1NC(=O)C12CCC(CC1)C2 | 0
Cc1ccc(OCC(O)CN2C(=O)NC(C)(C)C2=O)cc1C (stereo not drawn) | 2
